Hit rate of the full screen: of about 17,000 compounds, about 220 (1.3%) were called active.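 The calls were made as follows: active = spot fluorescence over background significantly raised, with a chance value under 7% in all four replicate spots of the compound; inactive = the rest.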 This excerpt belongs to a sample that is enriched for actives.

Sequence of Nuclear factor NF-kappa-B p105 subunit (Homo sapiens) (P19838 1-433 limits assumed): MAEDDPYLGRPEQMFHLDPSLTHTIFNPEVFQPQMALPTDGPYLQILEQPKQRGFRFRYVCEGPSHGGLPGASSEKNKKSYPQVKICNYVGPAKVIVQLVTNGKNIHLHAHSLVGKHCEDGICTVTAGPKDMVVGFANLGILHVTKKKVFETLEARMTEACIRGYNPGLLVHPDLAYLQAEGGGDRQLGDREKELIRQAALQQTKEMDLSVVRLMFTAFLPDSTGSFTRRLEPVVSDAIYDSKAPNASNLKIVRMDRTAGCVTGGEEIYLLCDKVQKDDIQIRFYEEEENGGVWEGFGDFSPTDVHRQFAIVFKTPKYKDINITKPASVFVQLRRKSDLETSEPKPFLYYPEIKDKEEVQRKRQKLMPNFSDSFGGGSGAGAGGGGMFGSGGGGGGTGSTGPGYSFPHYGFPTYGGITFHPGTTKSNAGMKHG

The test has as its target Nuclear factor NF-kappa-B p105 subunit (Homo sapiens) (UniProt P19838). Nature of the test: binders of NF-kB p50 subunit, primary screen, biochemical, small molecule microarray, anti-His fluorescence (AID 624139).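 Also: probe protein is his-tagged human p50 processed subunit at 1 µg/ml.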 The settings on record: anti-His fluorescence binding.
With `C[C@H](CO)N1C[C@H](C)[C@@H](CN(C)C(=O)C2CCCCC2)OCCCC[C@H](C)Oc2ccc(N(C)C)cc2C1=O`, the result was inactive.

Consider `C[C@@H]1CN([C@@H](C)CO)C(=O)c2cccc(NC(=O)Nc3ccc(F)cc3)c2O[C@H]1CN(C)C(=O)Nc1ccc(F)cc1`, for which the outcome was inactive.

Regarding `O=C(C1=C[C@H](c2coc3ccccc3c2=O)C[C@H](OCc2ccc(CO)cc2)O1)N1CCOCC1`, the call was inactive.

As for `Cc1cc(C(=O)Nc2cccc3c2O[C@H](CN(C)C(=O)Nc2ccccc2)[C@@H](C)CN([C@H](C)CO)C3=O)n(C)n1`, the result was inactive.

Turning to `C[C@@H]1CN([C@H](C)CO)C(=O)CCCn2cc(nn2)CO[C@@H]1CN(C)Cc1ccc2cccnc2c1`, the result was inactive.

Consider `C[C@@H]1CCCCO[C@@H](CN(C)C(=O)c2ccccc2)[C@H](C)CN([C@@H](C)CO)C(=O)c2cc(NS(C)(=O)=O)ccc2O1`, for which the outcome was inactive.

Regarding `Cc1noc(C)c1NC(=O)Nc1ccc2c(c1)CC(=O)N([C@@H](C)CO)C[C@H](C)[C@@H](CN(C)C(=O)Nc1ccc3c(c1)OCO3)O2`, the molecule was classed as inactive.

Consider `O=C1O[C@@H](c2ccccc2)[C@@H](c2ccccc2)N2[C@@H](c3ccccc3OCCO)[C@]3(C(=O)Nc4ccccc43)[C@@H](C(=O)N3CCCCCCC3)[C@H]12`, for which the call was inactive.

With `C[C@@H]1CCCCO[C@H](CN(C)C)[C@H](C)CN([C@@H](C)CO)C(=O)c2cc(NC(=O)Cc3ccccc3)ccc2O1`, the molecule was classed as inactive.

Consider `COC(=O)c1c(NC(=S)Nc2ccc(S(=O)(=O)NC34CC5CC(CC(C5)C3)C4)cc2)sc2c1CCC2`, for which the molecule was classed as inactive.

`CCOc1ccc(-c2cn(S(=O)(=O)c3cccc4nsnc34)nc2N)cc1`: the result was inactive.

For the molecule `Cc1noc(C)c1S(=O)(=O)Nc1ccc2c(c1)C(=O)N([C@H](C)CO)C[C@H](C)[C@H](CN(C)C(=O)CCC(F)(F)F)OCCCC[C@H](C)O2`, the outcome was active.

`CC(C)(C)[C@H]1C=C(C(=O)NCc2ccccc2)O[C@@H](OCc2ccc(CO)cc2)C1`: the call was inactive.

As to `CC(C)NC(=O)Nc1ccc2c(c1)C(=O)N([C@@H](C)CO)C[C@H](C)[C@@H](CN(C)Cc1ccc(C(=O)O)cc1)OCCCC[C@H](C)O2`, the outcome was inactive.

For the molecule `C[C@H]1CCCCO[C@@H](CN(C)C(=O)Nc2ccccc2)[C@@H](C)CN([C@@H](C)CO)C(=O)c2cc(NC(=O)CCC(F)(F)F)ccc2O1`, the result was inactive.

Consider `CNC[C@H]1Oc2ccc(NC(=O)Nc3ccc(F)cc3)cc2C(=O)N([C@@H](C)CO)C[C@@H]1C`, for which the molecule was classed as inactive.

For `COC(=O)c1c(NC(=O)c2cc(-c3ccccn3)nc3c(C)cc(C)cc23)sc(C)c1C`, the molecule was called inactive.

Take `C[C@@H]1CN([C@@H](C)CO)C(=O)Cc2cc(NC(=O)CCC(F)(F)F)ccc2O[C@@H]1CN(C)C(=O)Nc1cccc2ccccc12`: the molecule was classed as inactive.

For `O=c1c(-c2ccc(O[C@@H]3O[C@H](CO)[C@@H](O)[C@H](O)[C@H]3O)cc2)coc2c([C@@H]3O[C@H](CO)[C@@H](O)[C@H](O)[C@H]3O)c(O)cc(O)c12`, the call was inactive.

In the case of `CC(C)NC(=O)Nc1ccc2c(c1)C(=O)N([C@H](C)CO)C[C@@H](C)[C@H](CN(C)S(C)(=O)=O)O2`, the molecule was called inactive.

In the case of `COCCCNC(=O)[C@@]1(C)c2ccccc2C(=O)N(Cc2ccc(OC(F)(F)F)cc2)[C@H]1c1ccc(CO)cc1`, the call was inactive.

As to `N#Cc1c(SCC(=O)Nc2ccccc2)ncc2cc3ccccc3nc12`, the call was inactive.

In the case of `COc1ccc(NC(=O)O[C@H]2[C@H](OC(=O)Nc3ccc4c(c3)OCO4)[C@@H](OC(=O)Nc3ccc4c(c3)OCO4)[C@@H](OC)O[C@@H]2CO)cc1`, the outcome was inactive.

For `CCOC(=O)c1nnn(-c2nonc2-n2cccc2)c1CN1CCOCC1`, the outcome was inactive.

In the case of `C[C@H](CO)N1C[C@H](C)[C@@H](CN(C)C(=O)Nc2ccccc2)Oc2ccc(NC(=O)C3CC3)cc2CC1=O`, the molecule was called inactive.

Take `C[C@@H]1CN([C@@H](C)CO)C(=O)c2cc(NC(=O)Nc3ccc4c(c3)OCO4)ccc2O[C@@H](C)CCCCO[C@@H]1CN(C)Cc1ccccc1`: the outcome was inactive.

On to `C[C@@H]1CCCCO[C@@H](CN(C)Cc2ccncc2)[C@H](C)CN([C@@H](C)CO)C(=O)c2cc(NS(=O)(=O)c3ccccc3)ccc2O1`, for which the outcome was inactive.

Regarding `C[C@H](CO)N1C[C@H](C)[C@H](CN(C)Cc2ccncc2)Oc2ccc(NC(=O)Nc3ccc(F)cc3)cc2C1=O`, the outcome was inactive.

Take `Cc1ccc(C(=O)NCCNS(=O)(=O)c2ccccc2)cc1`: the call was inactive.

Regarding `C[C@@H]1CN([C@H](C)CO)C(=O)Cc2cc(NC(=O)Cc3cn(C)c4ccccc34)ccc2O[C@@H]1CN(C)Cc1ccc(C(F)(F)F)cc1`, the outcome was inactive.

`C[C@H]1CCCCO[C@@H](CN(C)Cc2ccc(C(=O)O)cc2)[C@@H](C)CN([C@@H](C)CO)C(=O)c2cc(NS(C)(=O)=O)ccc2O1`: the molecule was called inactive.

In the case of `C[C@@H]1CN([C@@H](C)CO)C(=O)CCCn2nncc2CO[C@H]1CN(C)Cc1ccc(C(F)(F)F)cc1`, the molecule was called inactive.

Take `Cc1noc(C)c1S(=O)(=O)Nc1ccc2c(c1)C(=O)N([C@H](C)CO)C[C@@H](C)[C@H](CN(C)C(=O)NC(C)C)OCCCC[C@@H](C)O2`: the result was inactive.

On to `C[C@@H]1CCCCO[C@H](CN(C)C(=O)CCCN(C)C)[C@@H](C)CN([C@@H](C)CO)C(=O)c2cc(NC(=O)c3ccncc3)ccc2O1`, for which the molecule was called inactive.

For `C[C@@H]1CCCCO[C@@H](CN(C)S(=O)(=O)c2ccccc2)[C@@H](C)CN([C@@H](C)CO)C(=O)c2cc(NS(=O)(=O)c3cn(C)cn3)ccc2O1`, the molecule was classed as inactive.

Consider `COc1cc(/C=C/C(=O)NCCc2ccc(O)cc2)ccc1O`, for which the result was inactive.

`C[C@@H]1CCCCO[C@@H](CN(C)C(=O)CCC(F)(F)F)[C@@H](C)CN([C@H](C)CO)C(=O)c2cc(NC(=O)CCC(F)(F)F)ccc2O1`: the result was inactive.

`C[C@H]1CN([C@@H](C)CO)C(=O)c2cc(NC(=O)C3CC3)ccc2O[C@@H]1CN(C)S(=O)(=O)c1cn(C)cn1`: the molecule was classed as inactive.

For `Cc1ccc(NC(=O)c2ccc(NCc3cccnc3)c([N+](=O)[O-])c2)cc1`, the call was inactive.

Turning to `COc1cccc(/C=C(\C#N)C(=O)Nc2c(C)n(C)n(-c3ccccc3)c2=O)c1`, the call was inactive.

For the molecule `Cc1noc(C)c1NC(=O)N(C)C[C@@H]1OCCCC[C@H](C)Oc2ccc(NC(=O)CCC(F)(F)F)cc2C(=O)N([C@@H](C)CO)C[C@@H]1C`, the molecule was classed as inactive.

Turning to `C[C@@H]1CN([C@H](C)CO)C(=O)c2cccc(NS(=O)(=O)c3ccc(Cl)cc3)c2O[C@@H]1CN(C)C(=O)Nc1cccc2ccccc12`, the molecule was classed as inactive.

Regarding `CCC1(C)C(=O)C=C2C(=COC(C)=C2C)C1O` (configuration not stated), the result was inactive.

On to `Cc1noc(C)c1S(=O)(=O)Nc1ccc2c(c1)CC(=O)N([C@@H](C)CO)C[C@@H](C)[C@@H](CN(C)C(=O)Nc1ccc(C(F)(F)F)cc1)O2`, for which the molecule was classed as inactive.

In the case of `COc1ccc(C#Cc2ccc3c(c2)[C@]2(C(=O)N3)[C@H](C(=O)N3CCCCCCC3)[C@H]3C(=O)O[C@H](c4ccccc4)[C@H](c4ccccc4)N3[C@@H]2c2ccc(O)cc2)cc1`, the molecule was called inactive.

Regarding `Cc1noc(C)c1S(=O)(=O)Nc1ccc2c(c1)C(=O)N([C@H](C)CO)C[C@H](C)[C@@H](CN(C)C(=O)CCC(F)(F)F)OCCCC[C@H](C)O2`, the result was inactive.

For the molecule `O=C(N1CCCCC1)[C@@]1(CCS(=O)(=O)c2ccccc2)N=C(c2ccc(OCCCO)cc2)O[C@H]1c1ccccc1`, the call was inactive.

Take `COc1ccccc1NC(=O)c1ccc(OCC(=O)O)cc1`: the result was inactive.

Regarding `Cc1ccc(S(=O)(=O)N2CCCC2C(=O)NCCO)cc1` (configuration not stated), the call was inactive.

With `Cc1ccc(S(=O)(=O)NCC(=O)N2CCN(c3ccccn3)CC2)cc1`, the molecule was called inactive.

With `C=C(CC/C=C(\C)C(=O)O)C1(O)CC=C(C)CC1` (configuration not stated), the result was inactive.

As for `O=C1O[C@@H](c2ccccc2)[C@@H](c2ccccc2)N2[C@@H](c3ccc(OCCO)cc3)[C@]3(C(=O)Nc4ccc(C#CCCO)cc43)[C@@H](C(=O)O)[C@H]12`, the call was inactive.

Regarding `C[C@H](CO)N1C[C@H](C)[C@@H](CN(C)C(=O)Nc2cccc3ccccc23)Oc2c(NS(=O)(=O)c3ccccc3)cccc2C1=O`, the result was inactive.

On to `C[C@H]1CN([C@@H](C)CO)C(=O)CCCn2cc(nn2)CO[C@@H]1CN(C)S(=O)(=O)c1ccc(-n2cccn2)cc1`, for which the result was inactive.

For the molecule `CN(C)c1nc(Nc2nc3ccccc3[nH]2)nc(N(C)C)n1`, the molecule was called inactive.

In the case of `C[C@H]1CCCCO[C@H](CN(C)C(=O)CCC(F)(F)F)[C@@H](C)CN([C@@H](C)CO)C(=O)c2cc(NC(=O)Cc3ccccc3)ccc2O1`, the outcome was inactive.

For `C[C@@H]1CN([C@H](C)CO)C(=O)Cc2cc(NC(=O)CCCN(C)C)ccc2O[C@@H]1CN(C)S(=O)(=O)c1cccs1`, the molecule was called inactive.

For the molecule `CCCCc1nn(-c2ccccc2C(F)(F)F)c(=O)n1Cc1ccc(-c2ccccc2S(=O)(=O)NC(=O)c2sccc2C)cc1`, the result was active.

As to `CNC[C@H]1Oc2ccc(N(C)C)cc2CC(=O)N([C@@H](C)CO)C[C@@H]1C`, the molecule was classed as inactive.

For the molecule `Cc1cc(C)cc(Oc2c(C(F)(F)F)oc3cc(OCC(=O)O)ccc3c2=O)c1`, the molecule was called active.

With `C[C@@H]1CCCCO[C@H](CN(C)C(=O)CCCN(C)C)[C@H](C)CN([C@@H](C)CO)C(=O)c2cc(NS(=O)(=O)c3ccccc3)ccc2O1`, the molecule was classed as inactive.

In the case of `CCOC(=O)c1sc(NC(=S)Nc2ccc3c(c2)OCCO3)c(C(=O)OCC)c1C`, the outcome was inactive.

For the origin of these results see PubChem BioAssay AID624139 (Broad Institute, 2012).
